From PubChem
In the library only some 6.1% were active in any assay of this set; here they are far more common.
HEK293 cAMP ctrl = counter-screen for TSHR agonists: cAMP increase in parental HEK293; parental HEK293 CNG cAMP sensor, membrane potential fluorescence; Potency, µM (series often up to 57.1 µM), usual class: activators; 73,000 compounds, 2.5% hits; AID 938; note: nearly all actives have a fitted effect of over 55% in size
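Parental HEK 293 cells stably expressing a modified CNG channel (no TSHR) report cAMP rise as membrane depolarization. Membrane potential dye with 100 uM RO 20-1724 was loaded for 60 min at room temperature, then compound added for 30 min; fluorescence read at 590 nm.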
TSHR agonist = TSH receptor (human) agonism. P16473. HEK293-CNG-TSHR cells (CNG channel as cAMP sensor), membrane potential dye, cAMP. Potency, µM (doses to about 57.1 µM), most hits filed as activators. 73,000 compounds, 0.48% hits; active = well fitted activation curve with a large enough effect in the main read-out, with a control signal flat, not every such curve was filed as active; inconclusive = small, poorly fitted or top-dose-only effect, or a change in a side signal; inactive = no such curve, though single readings can be large or run the other way; reference of the percent scale not stated here;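 note: the control signal comes from parental cells without the receptor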
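HEK 293 cells stably expressing TSHR and a modified CNG channel, with CNG-only parental cells as counterscreen, were preloaded 60 min at room temperature with membrane potential dye containing 100 uM RO 20-1724. Compound exposure was 30 min, and depolarization was read as fluorescence at 590 nm.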
ERK AVP block = vasopressin-driven ERK pathway inhibition. AID 995. HEK293-V1b, vasopressin-stimulated pERK AlphaScreen. Potency, µM (top dose mostly 57.5 µM), usual class: inhibitors. 72,000 compounds, 0.99% hits; note: nearly all actives have a fitted effect of over 55% in size
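HEK293 cells stably expressing V1b receptor, seeded overnight in 1% FBS, were treated with compounds for 30 min at 37C, then stimulated 5 min with 25 nM vasopressin; phospho-ERK read by AlphaScreen SureFire after lysis.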
GBA activity = modulators of human glucocerebrosidase. purified enzyme, resorufin glucoside fluorescence (screen aimed at inhibitors), 20 min. P04062. 48,000 compounds, 1.1% hits. AID 360. Potency, µM; in the data active = potency below about 15 µM; inconclusive = mostly about 16 µM to 33 µM;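 note: the screen sought inhibitors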
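Normal human glucocerebrosidase (0.2 nM final) was assayed with resorufin β-D-glucopyranoside (30 uM final) in 50mM citric acid/KH2PO4, 10mM sodium taurocholate, 0.01% tween-20, pH 5.9. Compounds were titrated; fluorescence (Ex 548, Em 600) read after 20 min at RT.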
PK Bst = pyruvate kinase (B. stearothermophilus) modulation. purified pyruvate kinase, luminescence ATP production; ribose 5-phosphate activator present at AC10. Potency, µM. 51,000 compounds, 1.2% hits. AID 361; in the data active = potency below about 11 µM; inconclusive = mostly about 12 µM to 25 µM;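 the screen sought inhibitors and activators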
FLuc inh = firefly luciferase inhibition; purified firefly luciferase, luminescence, 8 min; Potency, µM (doses to about 57.1 µM), hits mostly inhibitors; 72,000 compounds, 2.2% hits; AID 411; note: nearly all actives have a fitted effect of over 40% in size
Target sequence (P08659 whole entry, looked up): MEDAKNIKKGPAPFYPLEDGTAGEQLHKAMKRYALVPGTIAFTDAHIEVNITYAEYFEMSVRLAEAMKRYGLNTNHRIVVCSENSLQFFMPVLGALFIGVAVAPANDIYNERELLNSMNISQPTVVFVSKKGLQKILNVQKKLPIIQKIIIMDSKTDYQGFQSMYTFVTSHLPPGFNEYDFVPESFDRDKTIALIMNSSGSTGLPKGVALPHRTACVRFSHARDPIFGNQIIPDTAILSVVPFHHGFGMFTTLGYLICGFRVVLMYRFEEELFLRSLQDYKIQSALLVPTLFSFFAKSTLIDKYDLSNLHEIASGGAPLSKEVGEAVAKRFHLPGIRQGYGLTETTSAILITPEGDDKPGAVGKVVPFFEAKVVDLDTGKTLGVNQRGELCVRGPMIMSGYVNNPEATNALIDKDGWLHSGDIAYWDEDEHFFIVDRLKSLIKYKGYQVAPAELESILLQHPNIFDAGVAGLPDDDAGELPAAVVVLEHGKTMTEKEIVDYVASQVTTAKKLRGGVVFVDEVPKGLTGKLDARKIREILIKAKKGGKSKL
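Compounds were tested as concentration series (qHTS) against purified P. pyralis luciferase with luciferin and 10 uM ATP in 50 mM imidazole pH 7.2, 50 mM KCl, 7 mM MgCl2, 0.01% Tween 20, 0.05% BSA. Luminescence was read after 8 min at ambient temperature.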
A number is an active result; – = inactive; ? = inconclusive; · = not tested or not shown; [ ] = remark or other dose. Unless noted, calls come from the whole dose curve; as a rule, active = well fitted curve in the direction sought with a large enough effect; inconclusive = small, poorly fitted or top-dose-only effect, or another doubt; inactive = no such curve, though single readings can be large; an effect the other way counts as inactive or inconclusive.

SMILES	HEK293 cAMP ctrl	TSHR agonist	ERK AVP block	GBA activity	PK Bst	FLuc inh
Cc1cccc(OCC(=O)Nc2cc(C)ccc2O)c1	–	–	?	–	–	–
CC(C)(C)c1cc(Br)c(O)c(CN(Cc2cc(C(C)(C)C)cc(Br)c2O)C2CCCCC2)c1	?	?	–[11.5 µM]	·	·	–[11.4 µM]
COc1ccc(Cc2nn3c(Cn4nnc5ccccc54)nnc3s2)cc1	–	·	–	–	·	15.8µM
CCCCC#Cc1nc(NC)c2ncn([C@@H]3O[C@@H](CO)[C@H](O)[C@H]3O)c2n1	–	–	?	·	·	–
CCC1=C2CC[C@H]3C(=O)N(CC)C(=O)[C@H]3[C@H]2[C@@]2(Cc3ccccc3)C(=NCC3CC3)OC(=O)N2C1=O	·	·	–	·	·	·
O=NN(Cc1ccc(Cl)cc1)[C@@H](C(=O)O)c1ccccc1	–[11.4 µM]	–[11.4 µM]	–[11.5 µM]	·	·	–[11.4 µM]
O=C(Nc1ccc(Cl)cc1C(=O)Nc1ccc(Br)cn1)c1ccco1	20µM	?	–	–	–	–
CS(=O)(=O)N1CCC[C@@]2(CCN(c3ccccn3)C2)C1	–	–	–	·	·	–[11.4 µM]
C=CC(C1=CC(=O)C(OC)=C(OC)C1=O)c1ccccc1 (stereo not given)	·	·	–	·	·	·
COC(=O)NC(c1ccc(F)cc1)C(C(C)=O)C(=O)OC (stereo not given)	–[11.4 µM]	–[11.4 µM]	–[11.5 µM]	·	·	·
CNC(=O)[C@@H]1O[C@@H](n2cnc3c(N)ncnc32)[C@@H](O)[C@H]1O	3.16µM	?	–	·	·	–
O=C(CN(CCCN1CCOCC1)C(=O)Cn1nnc(-c2ccc(F)cc2)n1)NC1CCCCC1	–	–	–	4	–	–
CCc1nc(SCC(=O)NCc2ccco2)c2c3c(sc2n1)CCCC3	5µM	?	–	–	–	–
COCCn1c(=O)c(CCc2ccccc2)nc2cnc(OCc3ccccc3)nc21	–	·	–	·	·	–[11.4 µM]
CC(C)CNc1nc(N)[nH]c(=O)c1NC=O	–[11.4 µM]	–[11.4 µM]	–[11.5 µM]	·	·	–[11.4 µM]
CC(C)(C)c1csc(NC(=O)c2ccc(Cl)s2)n1	–	–	–	15	–	16µM
CCC1CCCCN1C(=O)Cn1c(=O)oc2ccccc21 (stereo not given)	–	–	–	–	–	–
COCCn1c(C)cc(C(=O)CSc2nnc(C)s2)c1C	–	–	–	–	?	10µM
Nc1ccc(C23CC4CC(CC(O)(C4)C2)C3)cc1	–	–	–	–	9.1	–
COc1cc(-c2nnn(CC(=O)NC3CCS(=O)(=O)C3)n2)ccc1OCc1ccccc1 (stereo not given)	–	–	–	·	·	13µM
COc1ccc(-c2nnc(Nc3nc4c(OC)cccc4s3)o2)cc1	?	?	–	–	–	10µM
COCC(=O)/C=C1\Sc2ccccc2N1C	–	–	–	–	–	–
CC(C)C(=O)Nc1cccc(-c2nc3ccccc3o2)c1	–	–	–	–	–	–
CCNc1ncc2nc(-c3cc(F)cc(F)c3)c(=O)n(Cc3ccc(F)cc3)c2n1	?	?	–	·	·	–[11.4 µM]
O=C(O)C[C@H](Cc1ccc2c(c1)OCO2)C(=O)O	–[11.4 µM]	–[11.4 µM]	–[11.5 µM]	·	·	–[11.4 µM]
SMILES	HEK293 cAMP ctrl	TSHR agonist	ERK AVP block	GBA activity	PK Bst	FLuc inh
COc1ccc(-c2noc(-c3ccc(Cl)cc3)n2)cc1	–	–	–	–	5.4	?
COc1ccc(CNc2ccnc(-c3cccc(C#N)c3)n2)c(OC)c1	?	?	–	·	·	–[2.29 µM]
CC(=O)N1CCC2(CC1)CCN(C(c1ccccc1)c1ccccc1)CC2	–	–	–	·	·	–[11.4 µM]
CC1CCN(C(=O)COC(=O)c2n[nH]c3ccccc23)CC1	–	–	–	–	·	?
O=C(O)CCCNc1cc(N2CCC3(CC2)OCCO3)c2noc3c2c1C(=O)c1ccccc1-3	–	–	–	12	–	25µM
CCN1c2ccccc2-c2nc3ccccc3n2C1c1ccccn1 (stereo not given)	16µM	?	–	–	–	–
COc1ccccc1-c1cc(C(F)(F)F)nc(N2CCN(c3ccccc3)CC2)n1	–	–[11.4 µM]	–	–	–	–
Cc1cccc(C(OC(=O)c2ccco2)C(=O)NCc2ccccc2)n1 (stereo not given)	–	–	–	–	–	–
